Measured values reported in PubChem BioAssay (NCATS).
“And” between values parts separate entries of the source, which are not always exact repeats. Equal values may be shown once. Inconclusive results are not listed. Where a call stands in place of a potency, no number is given. Some structures have more than one record in an assay (separate samples or runs), and their calls can disagree. The source made the active and inactive calls. Unless noted, the call rests on the fitted dose curve; in most records, active means well fitted curve in the direction sought with a large enough effect; inconclusive means small, poorly fitted or top-dose-only effect, or another doubt; inactive means no such curve, though single readings can be large; an effect the other way counts as inactive or inconclusive.

What was measured:
[1] = target: Cytochrome P450 2D6 (Homo sapiens) (UniProt P10635); experiment: Cytochrome P450 family 2 subfamily D member 6 (CYP2D6) small molecule antagonists: luciferase biochemical (cell-free) qHTS assay (AID 1645840; active means well fitted curve in the direction sought with a large enough effect in the repeat runs; an effect the other way counts as inactive or inconclusive; further: nearly all actives have a fitted effect of over 55% in size; further: potency means the concentration at half of the fitted maximal effect)
How it was run: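 P450-Glo luminescent screen: recombinant CYP2D6 enzyme–proluciferin substrate mix preincubated with compound 10 min at room temperature, then NADPH regeneration added for 1 h at room temperature. Detection reagent added for 20 min; luciferin light read as relative luminescence units.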

[2] = target: Cytochrome P450 2C9 (Homo sapiens) (UniProt P11712); experiment: Cytochrome P450 family 2 subfamily C member 9 (CYP2C9) small molecule antagonists: luciferase biochemical (cell-free) qHTS assay (AID 1645842; active means well fitted curve in the direction sought with a large enough effect in the repeat runs; an effect the other way counts as inactive or inconclusive; further: nearly all actives have a fitted effect of over 55% in size; further: potency means the concentration at half of the fitted maximal effect)
How it was run: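 Luminescence, after 20 min with luciferin detection reagent, reflected CYP2C9 turnover during a 1 h NADPH-driven reaction at 37C. Enzyme-substrate mix contained 0.4% bovine serum albumin and was preincubated with compound 10 min at room temperature.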

[3] = Primary qHTS for inhibitors of nuclear receptor binding SET domain protein 2 (NSD2) in an isogenic RCH-ACV NSD2 p.E1099K mutant (9B) (AID 1645876); further: nearly all actives have a fitted effect of over 70% in size; further: potency means the concentration at half of the fitted maximal effect
[4] = Primary qHTS for inhibitors of nuclear receptor binding SET domain protein 2 (NSD2) in an RCH-ACV wild type WT cells (2C) (AID 1645877); further: nearly all actives have a fitted effect of over 70% in size; further: potency means the concentration at half of the fitted maximal effect
[5] = target: Cytochrome P450 3A4 (Homo sapiens) (UniProt P08684); experiment: Cytochrome P450 family 3 subfamily A member 4 (CYP3A4) small molecule antagonists: luciferase qHTS assay (AID 1645841; active means well fitted curve in the direction sought with a large enough effect in the repeat runs; an effect the other way counts as inactive or inconclusive; further: nearly all actives have a fitted effect of over 45% in size)
How it was run: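 P450-Glo CYP3A4 enzyme with proluciferin substrate preincubated 10 min with compound at room temperature, then NADPH regeneration 1 h. Luciferin detection reagent added for 20 min; luminescence recorded. Ketoconazole positive control.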

[6] = target: N-terminal Xaa-Pro-Lys N-methyltransferase 1 (Homo sapiens) (UniProt Q9BV86); experiment: Confirmatory qHTS for Inhibitors of N-terminal methyltransferase 1 (NTMT1): MTaseGlo Assay (AID 1645874);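 further: luminescence from SAH made as NTMT1 methylates SPKRIA peptide using SAM; series mostly up to about 100 µM; nearly all actives have a fitted effect of over 65% in size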
How it was run: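 qHTS format: NTMT1 125 nM, SAM 100 uM, peptide SPKRIA 1 uM final; 15 min compound preincubation, 30 min reaction at room temperature. MTase-Glo luminescence.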

[7] = NCATS anti-infectives library activity on HEK293 viability as a counter-qHTS vs the C. elegans viability qHTS (AID 1745854);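 further: potency means the concentration at half of the fitted maximal effect; HEK293 cells exposed to compounds for 24 hr before the viability read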
How it was run: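 Compounds were acoustically plated (several concentrations, 1:5, final up to 41.7 uM), then 1500 HEK293 cells added per well and incubated 24 hr at 37C, 5% CO2. CellTiter-Glo was added and luminescence read after 10 min.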

Chain of Cytochrome P450 3A4 (Homo sapiens) (P08684 whole entry, looked up): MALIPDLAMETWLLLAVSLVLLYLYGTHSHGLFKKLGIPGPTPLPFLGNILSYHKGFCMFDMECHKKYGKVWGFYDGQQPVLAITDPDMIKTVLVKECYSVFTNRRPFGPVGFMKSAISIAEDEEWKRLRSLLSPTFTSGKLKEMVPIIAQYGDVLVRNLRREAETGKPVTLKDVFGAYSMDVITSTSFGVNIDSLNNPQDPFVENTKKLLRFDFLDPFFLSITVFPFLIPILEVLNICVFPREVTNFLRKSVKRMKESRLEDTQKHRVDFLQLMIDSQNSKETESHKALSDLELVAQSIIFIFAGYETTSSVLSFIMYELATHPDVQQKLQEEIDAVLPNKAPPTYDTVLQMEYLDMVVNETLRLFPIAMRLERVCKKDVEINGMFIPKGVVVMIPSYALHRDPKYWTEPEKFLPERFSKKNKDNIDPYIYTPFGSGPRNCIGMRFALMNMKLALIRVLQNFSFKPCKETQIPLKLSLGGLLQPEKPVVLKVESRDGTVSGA
Chain of Cytochrome P450 2C9 (Homo sapiens) (P11712 whole entry, looked up): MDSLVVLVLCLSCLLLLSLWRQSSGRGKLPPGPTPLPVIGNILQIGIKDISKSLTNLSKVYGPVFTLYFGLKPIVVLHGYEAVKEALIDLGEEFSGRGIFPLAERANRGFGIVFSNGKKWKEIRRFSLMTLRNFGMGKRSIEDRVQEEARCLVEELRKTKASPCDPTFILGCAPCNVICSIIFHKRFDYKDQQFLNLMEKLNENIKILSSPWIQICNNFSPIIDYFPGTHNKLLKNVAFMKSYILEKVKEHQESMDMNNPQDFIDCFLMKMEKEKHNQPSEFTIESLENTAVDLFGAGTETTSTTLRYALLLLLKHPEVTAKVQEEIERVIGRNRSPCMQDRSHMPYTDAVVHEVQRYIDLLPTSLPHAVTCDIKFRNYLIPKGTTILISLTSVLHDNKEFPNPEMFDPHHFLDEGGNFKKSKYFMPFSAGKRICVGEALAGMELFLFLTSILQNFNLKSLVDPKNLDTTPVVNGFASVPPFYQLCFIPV
Chain of Cytochrome P450 2D6 (Homo sapiens) (P10635 whole entry, looked up): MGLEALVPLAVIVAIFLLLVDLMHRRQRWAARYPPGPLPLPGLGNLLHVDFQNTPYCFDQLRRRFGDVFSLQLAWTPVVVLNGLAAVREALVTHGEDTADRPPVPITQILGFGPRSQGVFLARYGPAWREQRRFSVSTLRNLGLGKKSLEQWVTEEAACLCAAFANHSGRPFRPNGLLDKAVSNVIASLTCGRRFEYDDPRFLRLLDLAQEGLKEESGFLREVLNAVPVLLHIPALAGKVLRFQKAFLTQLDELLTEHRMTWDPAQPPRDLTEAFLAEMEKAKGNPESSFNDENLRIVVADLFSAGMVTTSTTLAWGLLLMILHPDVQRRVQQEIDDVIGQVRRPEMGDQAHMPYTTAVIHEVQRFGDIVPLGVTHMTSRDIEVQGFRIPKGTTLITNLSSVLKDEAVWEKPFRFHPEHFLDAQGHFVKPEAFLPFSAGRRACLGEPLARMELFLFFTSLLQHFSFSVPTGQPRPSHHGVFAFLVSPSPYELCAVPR
Chain of N-terminal Xaa-Pro-Lys N-methyltransferase 1 (Homo sapiens) (Q9BV86 whole entry, looked up): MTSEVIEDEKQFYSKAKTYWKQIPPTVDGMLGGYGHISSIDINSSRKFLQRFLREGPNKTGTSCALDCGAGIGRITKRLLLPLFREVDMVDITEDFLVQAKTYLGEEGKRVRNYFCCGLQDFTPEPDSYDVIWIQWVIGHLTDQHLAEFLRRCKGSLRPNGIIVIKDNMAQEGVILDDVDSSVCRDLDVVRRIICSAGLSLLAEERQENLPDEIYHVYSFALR

| SMILES | Potency [1] | Potency [2] | Potency [3] | Potency [4] | outcome [5] | Potency [6] | Potency [7] |
| --- | --- | --- | --- | --- | --- | --- | --- |
| CCCCOc1ccc(CC(=O)NO)cc1 | 12.3 µM (active) | 17.4 µM (active) | inactive and 16.6 µM (active) | inactive and 16.6 µM (active) | – | – | – |
| S=P(N1CC1)(N1CC1)N1CC1 | 53 µM (active) | 36.4 µM (active) | inactive | inactive | – | – | – |
| O=C(O)c1ccc(-n2nc(-c3ccccc3O)nc2-c2ccccc2O)cc1 | inactive | – | 6.68 µM (active) and 4.17 µM (active) | 5.31 µM (active) and 4.17 µM (active) | inactive | – | – |
| Nc1nc(=S)c2[nH]cnc2[nH]1 | inactive | 15.5 µM (active) | 750 nM (active) and 833 nM (active) | 1.06 µM (active) and 742 nM (active) | – | inactive | 3.55 µM (active) |
| COc1cc(NCc2ccc3nc(N)nc(N)c3c2C)cc(OC)c1OC | 6.92 µM (active) | 12.3 µM (active) | 13.3 nM (active) and 1.05 µM (active) | 15 nM (active) and 1.18 µM (active) | – | – | – |
| COc1cc([C@@H]2c3cc4c(cc3[C@H](O)[C@H]3COC(=O)[C@H]23)OCO4)cc(OC)c1OC | inactive | 1.55 µM (active) | 7.5 nM (active) and 37.2 nM (active) | 6 nM (active) and 29.5 nM (active) | – | – | – |
| CC(=O)[C@H]1CC[C@H]2[C@@H]3CC=C4C[C@@H](O)CC[C@]4(C)[C@H]3CC[C@]12C | inactive | inactive | inactive | inactive | – | – | – |
| CCOC(=O)[C@H](CCc1ccccc1)N[C@H]1CS[C@H](c2cccs2)CN(CC(=O)O)C1=O | inactive | inactive | inactive | inactive | – | – | – |
| CNC1CCCN(c2c(F)cc3c(=O)c(C(=O)O)cn(C4CC4)c3c2OC)C1 (configuration not stated) | inactive | inactive | inactive | inactive | inactive | – | – |
| CC(C)(C)NC(=O)[C@H]1CC[C@H]2[C@@H]3CC[C@H]4NC(=O)C=C[C@]4(C)[C@H]3CC[C@]12C | inactive | – | – | – | – | – | – |
| COc1ccc(-c2ccc3cc(C(=O)O)ccc3c2)cc1C12CC3CC(CC(C3)C1)C2 | inactive | inactive | inactive | inactive | – | – | – |
| Cc1nnc(NS(=O)(=O)c2ccc(N)cc2)s1 | inactive | 17.4 µM (active) | inactive | inactive | – | – | – |
| NS(=O)(=O)c1cc2c(cc1Cl)NC(C(Cl)Cl)NS2(=O)=O (configuration not stated) | inactive | inactive | inactive | inactive | – | – | – |
| CNNCc1ccc(C(=O)NC(C)C)cc1 | inactive | inactive | inactive | inactive | – | – | – |
| O=S(=O)(O)CCS | inactive | inactive | inactive | inactive | inactive | – | – |
| Cc1ncc([N+](=O)[O-])n1CCO | inactive | inactive | inactive | inactive | – | – | – |

| SMILES | Potency [1] | Potency [2] | Potency [3] | Potency [4] | outcome [5] | Potency [6] | Potency [7] |
| --- | --- | --- | --- | --- | --- | --- | --- |
| NC(N)=NC(N)=NCCc1ccccc1 | 6.17 µM (active) | – | – | – | – | – | – |
| COC(=O)Nc1nc2ccc(Sc3ccccc3)cc2[nH]1 | inactive | inactive | 266 nM (active) and 417 nM (active) | 266 nM (active) and 372 nM (active) | – | – | – |
| O=c1cc(O)c(Cl)c[nH]1 | inactive | inactive | inactive | inactive | – | – | – |
| COc1cnc(NS(=O)(=O)c2ccc(N)cc2)nc1 | inactive | inactive | inactive | inactive | – | – | – |
| Cn1c(=O)c2c(ncn2CC(O)CO)n(C)c1=O (configuration not stated) | inactive | inactive | inactive | inactive | – | – | – |
| CCOc1cc(N)c(Cl)cc1C(=O)NCC1CN(Cc2ccc(F)cc2)CCO1 (configuration not stated) | 15.5 µM (active) | inactive | 21.1 µM (active) | – | – | – | – |
| NC(=O)c1cccnc1 | inactive | inactive | inactive | inactive | – | – | – |
| Cc1noc(NS(=O)(=O)c2ccc(N)cc2)c1C | inactive | – | – | – | – | – | – |
| O=C(NCC1CN(c2ccc(N3CCOCC3=O)cc2)C(=O)O1)c1ccc(Cl)s1 (configuration not stated) | inactive | 8.71 µM (active) and 3.79 µM (active) | – | – | – | – | – |
| CN1CCN(c2c(F)cc3c(=O)c(C(=O)O)cn4c3c2OCN4C)CC1 | inactive | – | – | – | – | – | – |
| O=NN(CCCl)C(=O)NC1CCCCC1 | inactive | – | inactive | inactive | inactive | – | – |
| CNS(=O)(=O)Cc1ccc2[nH]cc(CCN(C)C)c2c1 | inactive | inactive | inactive | inactive | – | – | – |
| CC1(C)[C@H](C(=O)O)N2C(=O)C[C@H]2S1(=O)=O | inactive | inactive | inactive | inactive | – | – | – |
| Cn1nnc2c(C(N)=O)ncn2c1=O | inactive | inactive | inactive | inactive | – | – | – |
| O=C(O)CCn1c2c(c3ccccc31)C[C@H](NS(=O)(=O)c1ccc(F)cc1)CC2 | inactive | – | – | – | – | – | – |
| CN1CCCC(n2nc(Cc3ccc(Cl)cc3)c3ccccc3c2=O)CC1 (configuration not stated) | 0.617 µM (active) | inactive | – | – | – | – | – |
